# PubChem BioAssay AID743060 (The Scripps Research Institute Molecular Screening Center, 2013)
# Assay: inhibitors of T. brucei MetRS aminoacylation, late-stage follow-up, biochemical, radioactivity, round 1 (AID 743060)
# Conditions: purified enzyme, radiolabel aminoacylation, scintillation, 2 h; at 1 µM; stronger effect = higher value
row,Structure (SMILES),inhibition [%]
1,Cc1[nH]c2ccc(Br)cc2c(=O)c1CN1CCCCCC1,19.4
2,COc1cccc(NC(=O)CSc2nnc3c(n2)[nH]c2ccc(C)cc23)c1,97.7
3,Clc1ccc(-c2nnc(SCc3nc4ccccc4[nH]3)o2)c(Cl)c1,75.3
4,CC(=O)N(CCc1ccccc1)C1CC(=O)N(c2ccc(Br)cc2)C1=O (stereo not given),-12.2
5,O=C(NCCc1nc2ccccc2[nH]1)c1ccc(Cl)c(Cl)c1,74.6
6,O=C(NCc1nc2ccccc2[nH]1)C1=C[C@@H](c2ccc3c(c2)OCO3)C[C@@H](OCCCCO)O1,50.4
7,C[C@H](O)[C@@H]1C(=O)N2CCc3c([nH]c4ccccc34)[C@@H]2C[C@@H]1N(C)Cc1ccc2c(c1)OCO2,1.98
8,CCc1ccc2c(c1)c1nnc(SCC(=O)Nc3ccc4c(c3)OCO4)nc1n2C,-1.63
9,CCN(CC)C(=O)C(=O)c1cn(CC(=O)Nc2ccccc2OC)c2ccccc12,-7.03
10,COc1ccc(OCC(O)CNC(=O)Nc2ccc(Cl)cc2)cc1 (stereo not given),28.9
11,Cc1ccc(CNC(=O)CSc2nnc3c(n2)[nH]c2ccc(C)cc23)cc1,76.3
12,CCO[C@H]1OC(C(=O)NCc2nc3ccccc3[nH]2)=C[C@@H](c2ccc(Br)cc2)[C@@H]1CCCO,0.88
13,O=C(Cn1cc(C(=O)c2ccco2)c2ccccc21)Nc1cccc(C(F)(F)F)c1,45.2
14,CCN(CC)C(=O)C(=O)c1cn(CC(=O)Nc2cccc(OC)c2)c2ccccc12,41.4
15,CC(C)OCCCN1CC(=O)N2C(c3cccc([N+](=O)[O-])c3)c3[nH]c4ccccc4c3C[C@H]2C1=O (stereo not given in full),50
